Measured values reported in PubChem BioAssay AID1159580 (chemical genetic matrix, 2015).
“And” between values parts separate entries of the source, which are not always exact repeats. Equal entries are not always repeated. The campaign covered roughly 5,500 compounds. About 2,000 (36%) were called active. Not shown: some 18% with an inconclusive outcome. Cut-off read from the data, not from the text of the source: active = normalized growth mostly below about 0.91 (no sharp cut-off); inconclusive = no clear call, values can overlap the other calls; inactive = mostly above about 0.92. The list shows a part of the results.

Assay: chemical genetic growth profiling, strain panel (AID 1159580);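 note: tested at 20 µM; growth read once vehicle control cultures reached saturation at 30 °C; 1 = growth at the plate median or of vehicle wells; lower values mean less growth of the strain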
Conditions: S. cerevisiae deletion strains, growth OD

Measured: normalized growth

CS(=O)(=O)c1ccc([C@@H](O)[C@@H](CO)NC(=O)C(Cl)Cl)cc1
inactive: locus YAL013W, strain DEP1, stronger effect = lower value 0.978 | locus YAL021C, strain ccr4, stronger effect = lower value 1.05 | locus YAL026C, strain drs2, stronger effect = lower value 1.04 | locus YAL030W, strain snc1, stronger effect = lower value 1.01 | locus YBL061C, strain skt5, stronger effect = lower value 1.02 | locus YBR009C, strain hhf1, stronger effect = lower value 1.01 | locus YBR021W, strain FUR4, stronger effect = lower value 1.1 | locus YBR023C, strain chs3, stronger effect = lower value 1.04 | locus YBR171W, strain sec66, stronger effect = lower value 1.04 | locus YBR229C, strain ROT2, stronger effect = lower value 0.964 | locus YBR231C, strain swc5, stronger effect = lower value 1.02 | locus YBR279W, strain paf1, stronger effect = lower value 1.04 | locus YCL011C, strain gbp2, stronger effect = lower value 1.03 | locus YCL016C, strain dcc1, stronger effect = lower value 1.04 | locus YCL029C, strain bik1, stronger effect = lower value 0.981 | locus YCL069W, strain vba3, stronger effect = lower value 1.03 | locus YCR088W, strain abp1, stronger effect = lower value 1.03 | locus YDL005C, strain med2, stronger effect = lower value 1.02 | locus YDL035C, strain GPR1, stronger effect = lower value 0.988 | locus YDL040C, strain nat1, stronger effect = lower value 1.02 | locus YDL074C, strain BRE1, stronger effect = lower value 0.957 | locus YDL101C, strain DUN1, stronger effect = lower value 0.967 | locus YDL134C, strain PPH21, stronger effect = lower value 0.985 | locus YDL185W, strain tfp1, stronger effect = lower value 0.941 | locus YDL192W, strain arf1, stronger effect = lower value 0.981 | locus YDR001C, strain nth1, stronger effect = lower value 1.02 | locus YDR069C, strain doa4, stronger effect = lower value 1 | locus YDR101C, strain arx1, stronger effect = lower value 0.998 | locus YDR137W, strain rgp1, stronger effect = lower value 1.06 | locus YDR150W, strain NUM1, stronger effect = lower value 0.977 | locus YDR159W, strain sac3, stronger effect = lower value 0.942 | locus YDR162C, strain NBP2, stronger effect = lower value 0.954 | locus YDR195W, strain ref2 1.01 | locus YDR297W, strain sur2, stronger effect = lower value 1.02 | locus YDR318W, strain mcm21, stronger effect = lower value 0.998 | locus YDR334W, strain swr1, stronger effect = lower value 1.02 | locus YDR335W, strain msn5, stronger effect = lower value 1.04 | locus YDR388W, stronger effect = lower value 0.991 | locus YDR392W, strain spt3, stronger effect = lower value 0.947 | locus YDR502C, strain sam2, stronger effect = lower value 0.997 | locus YEL003W, strain gim4, stronger effect = lower value 1.01 | locus YEL037C, strain rad23, stronger effect = lower value 1.02 | locus YEL061C, strain CIN8 (second series), stronger effect = lower value 1.02 | locus YEL061C, strain CIN8, stronger effect = lower value 0.979 | locus YER015W, strain faa2, stronger effect = lower value 1.02 | locus YER016W, strain bim1, stronger effect = lower value 1.04 | locus YER110C, stronger effect = lower value 0.974 | locus YER111C, strain swi4, stronger effect = lower value 1.03 | locus YER155C, strain BEM2 (second series), stronger effect = lower value 1.03 | locus YER155C, strain BEM2, stronger effect = lower value 1 | locus YER167W, strain BCK2, stronger effect = lower value 0.985 | locus YFR010W, strain ubp6, stronger effect = lower value 1.02 | locus YGL078C, strain dbp3, stronger effect = lower value 1 | locus YGL086W, strain mad1, stronger effect = lower value 1 | locus YGL167C, strain pmr1, stronger effect = lower value 1.02 | locus YGL173C, strain kem1, stronger effect = lower value 1.02 | locus YGL227W, strain vid30, stronger effect = lower value 1.02 | locus YGL240W, strain doc1, stronger effect = lower value 0.996 | locus YGL248W, strain PDE1, stronger effect = lower value 0.968 | locus YGL253W, strain hxk2, stronger effect = lower value 1.05 | locus YGR078C, strain PAC10, stronger effect = lower value 0.993 | locus YGR135W, strain pre9, stronger effect = lower value 0.98 | locus YGR229C, strain SMI1, stronger effect = lower value 0.979 | locus YGR252W, strain gcn5, stronger effect = lower value 1.06 | locus YHR013C, strain ard1, stronger effect = lower value 1.05 | locus YHR027C, strain rpn1, stronger effect = lower value 1.02 | locus YHR030C, strain SLT2, stronger effect = lower value 0.983 and 0.994 | locus YHR079C, strain IRE1 (second series), stronger effect = lower value 0.998 | locus YHR079C, strain IRE1, stronger effect = lower value 0.982 | locus YHR094C, strain hxt1, stronger effect = lower value 0.991 | locus YHR129C, strain ARP1, stronger effect = lower value 0.989 | locus YHR142W, strain chs7, stronger effect = lower value 1.07 | locus YHR200W, strain rpn10, stronger effect = lower value 0.989 | locus YIL066C, strain RNR3, stronger effect = lower value 0.995 | locus YIL073C, strain SPO22, stronger effect = lower value 0.998 | locus YIL125W, strain kgd1, stronger effect = lower value 0.992 | locus YIR030C, strain dcg1, stronger effect = lower value 0.978 | locus YJL092W, strain hpr5, stronger effect = lower value 1.02 | locus YJL095W, strain BCK1 (second series), stronger effect = lower value 1.01 | locus YJL095W, strain BCK1, stronger effect = lower value 1 and 0.995 | locus YJL115W, strain asf1, stronger effect = lower value 1.04 | locus YJL129C, strain trk1, stronger effect = lower value 1.05 | locus YJL134W, strain LCB3, stronger effect = lower value 0.974 | locus YJL154C, strain vps35, stronger effect = lower value 1.03 | locus YJL164C, strain tpk1, stronger effect = lower value 1.01 | locus YJL166W, strain qcr8, stronger effect = lower value 1.02 | locus YJL168C, strain set2, stronger effect = lower value 0.985 | locus YJL187C, strain SWE1 (second series), stronger effect = lower value 0.975 | locus YJR043C, strain POL32, stronger effect = lower value 1.01 | locus YJR066W, strain TOR1, stronger effect = lower value 0.962 | locus YJR075W, strain HOC1, stronger effect = lower value 0.983
